Only a selection was taken, and hits are over-represented in it overall.
HT1080 IDH1KD tx: qHTS for induction of synthetic lethality in tumor cells producing 2HG: qHTS for the HT-1080-IDH1KD cell line; HT-1080 IDH1 knockdown viability, ATP luminescence, 48 h; Potency, µM (titrated, usually from 46.1 µM), inactives show at the top dose activity, negative = toxicity, hits mostly cytotoxic; actives 2% (n = 360,000);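 further: potency means the concentration at half of the fitted maximal effect; 0% = DMSO wells and -100% = cell-free medium wells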
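Cytotoxicity counter-line: IDH1KD HT-1080, 48 h, CellTiter-Glo. Curves classed by r2, magnitude and activity.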
IL1B secr inh: qHTS for Inhibitors of Inflammasome Signaling: IL-1-beta AlphaLISA Primary Screen. THP-1 LPS/ATP IL-1B secretion, AlphaLISA, 16 h; hits give low values. activity change, % at 57.5 µM. actives 4.7% (n = 360,000); in the data active means activity change below about -50%; inconclusive means mostly about -30% to -49%
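Secreted IL-1B measured by AlphaLISA bead assay after 16 h compound exposure of THP-1 cells; compounds (final up to 57.5 uM) added 1 h before LPS (250 ng/mL) and ATP (1.25 mM) stimulation; lower signal means less secretion.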
DT40 TDP1 CPT: qHTS for Inhibitors of human tyrosyl-DNA phosphodiesterase 1 (TDP1): qHTS in cells in presence of CPT; chicken DT40 Tdp1-/-;hTDP1 cells + 20 nM CPT, ATP luminescence, 48 h; Potency, µM (top dose mostly 46.2 µM), without a hit: top-dose activity change, negative = growth inhibition, actives largely listed as inhibitors; actives 12% (n = 420,000); AID 686979, 2013; further: potency means the concentration at half of the fitted maximal effect; nearly all actives have a fitted effect of over 55% in size
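Chicken DT40 Tdp1-/- cells stably complemented with human TDP1 were seeded at 400 cells/well in medium containing 20 nM camptothecin, exposed to pin-transferred compounds, and grown at 37 °C for at least 48 hr. Viability was read as ATP luminescence.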
TDP1 cell noCPT: qHTS for Inhibitors of human tyrosyl-DNA phosphodiesterase 1 (TDP1): qHTS in cells in absence of CPT; actives 15% (n = 420,000); DT40 Tdp1-/- hTDP1 cells, no CPT, ATP luminescence, 48 h; Potency, µM (titrated, usually from 46.2 µM), for inactives: at the highest dose activity change, negative = growth inhibition, hits mostly inhibitors; further: potency means the concentration at half of the fitted maximal effect; nearly all actives have a fitted effect of over 55% in size
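Growth of hTDP1-complemented DT40 Tdp1-knockout cells is measured by ATP luminescence after at least 48 hr compound exposure at 37 °C, with DMSO substituting for the 20 nM CPT used in the parallel screen.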
HT1080NT lethal: qHTS for induction of synthetic lethality in tumor cells producing 2HG: qHTS for the HT-1080-NT fibrosarcoma cell line; HT-1080-NT fibrosarcoma viability, CellTiter-Glo ATP luminescence, 48 h; Potency, µM (highest dose often 46.1 µM), for inactives: top-dose activity, negative = less viability, actives largely listed as cytotoxic; actives 1.6% (n = 360,000);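 further: NT is the 2HG producing partner of a matched IDH1 knockdown line; potency means the concentration at half of the fitted maximal effect; 0% = DMSO-treated cells and -100% = media-only wells without cells; nearly all actives have a fitted effect of over 55% in size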
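Read-out is CellTiter-Glo luminescence after 10 minutes at room temperature, following 48 hours' compound treatment of HT-1080-NT cells (750 cells/well, RPMI, 5% FBS, 37 degrees C).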
ALOX12 inh: Primary qHTS assay for inhibitors of human arachidonate 12S-lipoxygenase (ALOX12): Round 2; Polyunsaturated fatty acid lipoxygenase ALOX12 (Homo sapiens), P18054; purified 12hLO, xylenol orange hydroperoxide absorbance; Potency, µM (top dose mostly 108 µM), for inactives: at the top dose activity change, negative = inhibition, actives largely listed as inhibitors; actives 1.1% (n = 580,000); further: potency means the concentration at half of the fitted maximal effect
Target sequence (P18054 whole entry, looked up): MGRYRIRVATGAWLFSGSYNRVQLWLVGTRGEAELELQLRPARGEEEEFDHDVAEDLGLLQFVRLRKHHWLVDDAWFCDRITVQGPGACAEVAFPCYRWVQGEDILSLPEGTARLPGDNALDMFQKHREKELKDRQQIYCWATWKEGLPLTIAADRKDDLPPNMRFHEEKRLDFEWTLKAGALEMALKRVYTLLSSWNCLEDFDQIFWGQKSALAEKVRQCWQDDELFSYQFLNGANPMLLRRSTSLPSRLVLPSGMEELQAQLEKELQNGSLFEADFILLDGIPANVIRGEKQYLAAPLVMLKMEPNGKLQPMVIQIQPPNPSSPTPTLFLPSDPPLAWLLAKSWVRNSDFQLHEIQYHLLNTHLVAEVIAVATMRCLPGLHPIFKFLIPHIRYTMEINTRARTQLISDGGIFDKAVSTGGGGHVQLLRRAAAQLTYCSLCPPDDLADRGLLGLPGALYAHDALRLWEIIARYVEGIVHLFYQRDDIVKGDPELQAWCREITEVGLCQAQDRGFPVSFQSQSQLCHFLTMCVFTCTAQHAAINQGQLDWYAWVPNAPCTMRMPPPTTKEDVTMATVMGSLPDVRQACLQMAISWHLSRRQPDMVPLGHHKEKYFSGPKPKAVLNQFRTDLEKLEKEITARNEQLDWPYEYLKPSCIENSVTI
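Purified human 12hLO at 150 nM in 25 mM Hepes, 0.01% Triton X-100, pH 7.0, preincubated 15 min at room temperature with compound. Reaction started with 40 uM arachidonic acid, 30 min at room temperature. Hydroperoxide measured by Fe-xylenol orange, 573/405 nm absorbance ratio.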
Active calls of the source: *; ? = inconclusive; / = not tested or not shown; [ ] = remark or other dose. Unless noted, the call rests on the fitted dose curve; in most records, active means well fitted curve in the direction sought with a large enough effect; inconclusive means small, poorly fitted or top-dose-only effect, or another doubt; inactive means no such curve, though single readings can be large; an effect the other way counts as inactive or inconclusive. Unless noted, on the % scale 0 is the no-effect control and ±100 the full control effect.

SMILES | HT1080 IDH1KD tx | IL1B secr inh | DT40 TDP1 CPT | TDP1 cell noCPT | HT1080NT lethal | ALOX12 inh
CCN(CC)C(=O)CSc1nc2sc3c(c2c(=O)n1CCOC)CCC3 | 2% | 6 | 10% | -25% | 10% | 2%
CN(CCc1ccccc1)C(=O)c1ccc(NC(=O)Cc2ccc(NC(=O)C3CCN(S(=O)(=O)c4cccc([N+](=O)[O-])c4)CC3)cc2)cc1 | -6% | 37 | ? | 9.2µM* | ? | 1%
Cc1ccc(OCC(=O)Nc2ccc(N3CCN(C(=O)c4ccc(C)cc4)CC3)cc2)cc1 | -1% | -7 | -27% | ? | -15% | -14%
Cc1noc(-c2ccc(Cl)cc2)c1C(=O)O/N=C(\N)c1ccc(C(C)(C)C)cc1 | ? | -66* | ? | ? | ? | -5%
CC(C)=C1C2CCC1C(C(=O)Nc1sc(C)c(-c3ccc(C(C)C)cc3)c1C(N)=O)C2C(=O)O (stereo not drawn) | 16µM* | -28 | 16µM* | 16µM* | ? | ?
COCCn1c(COc2ccc(C)cc2)nc2ccccc21 | -19% | ? | ? | ? | -10% | -10%
CC1=C(C(=O)OC(C)C)C(c2ccc(C)cc2)CC(=O)N1Cc1cccc(C#N)c1 (stereo not drawn) | / | / | / | / | / | 4%
COc1ccc(C)cc1S(=O)(=O)Nc1ccc2c(c1)N(C(C)=O)CCC2 | -4% | 11 | 26µM* | 16µM* | 2% | -3%
OC1CCN(Cc2nc(-c3ccc(Cl)cc3)no2)CC1 | / | / | / | / | / | -12%
O=C(CCCCCCC(=O)c1ccc(F)cc1)c1ccc(F)cc1 | / | / | / | / | / | -4%
O=C(CSc1nc2cc3ccccc3cc2[nH]1)Nc1ccc(F)cc1 | ? | -4 | ? | 23µM* | ? | -28%
COC(=O)c1cc2c(n1S(=O)(=O)c1ccc(C)cc1)C(=O)C(=O)c1[nH]cc(C(=O)OCc3ccccc3)c1-2 | 3.7µM* | -85* | 0.82µM* | 1.6µM* | 9.2µM* | /
Cc1cc(C)cc(OCC(=O)c2ccc3c(c2)N(CC(=O)NCc2ccccc2)C(=O)CO3)c1 | / | / | / | / | / | 38%
Cc1c(CCC(=O)NCCCn2ccnc2)c(=O)oc2cc3oc4c(c3cc12)CCCC4 | -27% | ? | 9.2µM* | 10µM* | ? | 18%
Cc1ccc(CNC(=O)C(C)n2c(=O)cc(-c3ccccc3)c3c(C)nn(C)c32)cc1 (stereo not drawn) | / | / | 18µM* | ? | / | ?
CCCCNC(=O)c1[nH]c(C)c(C(C)=O)c1C | 0% | 16 | 42% | -3% | 9% | 3%
O=C(O)C1CC2(CCN(C(=O)c3ccccc3N3CCCC3)CC2)CN1 (stereo not drawn) | / | / | / | / | / | 59%
CCNC(=O)C1(C)CCN(Cc2csc(-c3ccccc3)n2)C1 (stereo not drawn) | 0% | -17 | ? | 12µM* | -22% | 0%
CCNC(=S)NNC(=O)c1cc(-c2cccnc2)nc2ccccc12 | -2% | -2 | 3% | -26% | -5% | 9%
O=C(CS(=O)(=O)c1ccc2ccccc2c1)c1ccc(Cl)cc1 | / | / | / | / | / | -51%
CN1C(=O)CCC2(CNC(=O)c3cccc4nccnc34)CCCC=C12 (stereo not drawn) | / | / | / | / | / | 19%
CN(C)/C=N/n1cnc2ccccc2c1=O | 29% | 5 | 1% | -10% | 5% | 65%
CN(Cc1ccc(Cl)s1)C(=O)CSc1nnc(COc2ccccc2Cl)n1C | / | / | / | / | / | 12%
O=Cc1cccn1-c1ccccn1 | / | / | / | / | / | 1%
CCN1C(=O)CC(N2CCN(c3ccc(C(=O)c4ccccc4)cc3)CC2)C1=O (stereo not drawn) | -1% | -28 | ? | 23µM* | -2% | 6%
SMILES | HT1080 IDH1KD tx | IL1B secr inh | DT40 TDP1 CPT | TDP1 cell noCPT | HT1080NT lethal | ALOX12 inh
CC(C)(C)c1cc(C(=O)N/N=C/c2ccccc2O)n(-c2ccccc2)n1 | ? | 62 | 6.5µM* | 6.5µM* | ? | 21%
Cc1cc(N2CCN(c3cccc(C(F)(F)F)c3)CC2)n2nc(-c3ccccc3C)nc2n1 | / | / | 18µM* | 16µM* | / | -23%
CCN(C(=O)CSc1nc2ccccc2n1Cc1cc(C)ccc1C)c1ccccc1 | / | / | 16µM* | 23µM* | / | -17%
CSc1ccc(NC(C)=O)cc1 | / | / | / | / | / | -44%
COCOc1cccc(CN2CCC2(C)C(=O)Nc2ccc(OC)c(OC)c2)c1 (stereo not drawn) | 20% | -8 | 16µM* | 23µM* | -10% | 5%
CCOC(=O)c1ccc(NC(=O)CS(=O)(=O)Cc2nc(-c3ccccc3C)oc2C)cc1 | / | / | / | / | / | 18%
COC(=O)c1cccc(NC(=O)CC2C(=O)NCCN2C(=O)Nc2cc(C)cc(C)c2)c1 (stereo not drawn) | -30% | -62* | -2% | 0% | -21% | 5%
CC1Cc2ccccc2N1C(=O)c1cc2sccc2n1Cc1ccc(F)cc1 (stereo not drawn) | -10% | -22 | ? | 16µM* | -5% | 53%
CCOC(=O)C1=C(C)NC(C)=C(C(=O)OCC)C1c1cccs1 | -13% | 1 | ? | 23µM* | -12% | -2%
COC(=O)c1ccc(N2CCOCC2)c(NC(=O)c2cc3ccccc3o2)c1 | 5% | 7 | 3% | -1% | 5% | 0%
